An excerpt weighted towards active compounds, which were near 22% of everything screened.
Pf growth 48h – inhibits P. falciparum growth in the first generation, 48 h. P. falciparum luciferase growth in erythrocytes, 48 h. Potency, µM (titrated, usually from 28.7 µM), inactives show at the highest dose activity change, negative = inhibition, usual class: inhibitors. 310,000 compounds, 5.9% hits; further: potency means the concentration at half of the fitted maximal effect; on the % scale 0 is the no-effect control and ±100 the full control effect
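First compound was added to culture medium, then infected red cells at 0.1% parasitemia and 2% hematocrit (final). After incubation at 37 C under 5% CO2, luciferase detection reagent was dispensed and light output recorded.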
LmPK inhibitor – blocks Leishmania mexicana pyruvate kinase activity. Q27686. purified LmPK, Kinase-Glo ATP luminescence, 1 h. Potency, µM (series often up to 57.5 µM), for the others: at the highest dose activity change, negative = inhibition, most hits filed as inhibitors. 290,000 compounds, 0.37% hits; further: potency means the concentration at half of the fitted maximal effect; on the % scale 0 is the no-effect control and ±100 the full control effect
Target sequence (Q27686 whole entry, looked up): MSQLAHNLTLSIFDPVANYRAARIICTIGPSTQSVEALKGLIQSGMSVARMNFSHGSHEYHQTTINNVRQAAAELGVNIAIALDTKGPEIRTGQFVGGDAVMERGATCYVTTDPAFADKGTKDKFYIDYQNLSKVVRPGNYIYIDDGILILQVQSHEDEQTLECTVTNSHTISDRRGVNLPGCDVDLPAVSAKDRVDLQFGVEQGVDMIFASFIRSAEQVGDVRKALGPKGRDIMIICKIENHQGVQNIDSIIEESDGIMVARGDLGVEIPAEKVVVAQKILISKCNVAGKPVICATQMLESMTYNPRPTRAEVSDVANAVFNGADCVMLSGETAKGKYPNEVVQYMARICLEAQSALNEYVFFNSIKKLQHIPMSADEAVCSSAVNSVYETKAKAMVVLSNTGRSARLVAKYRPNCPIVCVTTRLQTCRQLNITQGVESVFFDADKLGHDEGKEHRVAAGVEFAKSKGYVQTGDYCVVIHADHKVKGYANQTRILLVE
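Purified LmPK (0.1 nM) with 0.5 mM PEP and 0.1 mM ADP in imidazole buffer pH 7.2 with MgCl2/KCl, 1 h at room temperature. ATP formed was read by luciferase luminescence and normalized to no-enzyme and uninhibited controls.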
CHX counter – counter-screen for Shiga toxin inhibitors: cycloheximide protein synthesis inhibition. cell reporter, cycloheximide protein synthesis inhibition counterscreen. 300,000 compounds, 12% hits. max response, %; in the data active means max response mostly above about 13%, no sharp cut-off; inactive means mostly below about 14%; further: read at 38.3 µM for the half of the compounds with a filed dose; 0% is about no effect
Pf growth 96h – inhibits malaria parasite growth, 96 h | P. falciparum luciferase reporter growth, 96 h | Potency, µM (series often up to 28.7 µM), for the others: at the highest dose activity change, negative = inhibition, most hits filed as inhibitors | 320,000 compounds, 6.9% hits; further: potency means the concentration at half of the fitted maximal effect; on the % scale 0 is the no-effect control and ±100 the full control effect
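Delayed-death screen, second-generation endpoint: infected erythrocytes, 2% hematocrit, 0.05% parasitemia final; 96 hours at 37 C, 5% CO2; luciferase detection reagent; luminescence decrease equals reduced growth.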
Shiga inhibitor – blocks Shiga toxin action in Vero cells; Vero cells, Shiga toxin protein synthesis inhibition reporter; inhibition, % at 38.7 µM; 290,000 compounds, 9.2% hits; in the data active means inhibition mostly above about 28%, no sharp cut-off; inactive means mostly below about 43%; further: 0% is about no effect
* hit, by the source's call; ? = inconclusive; . = not tested or not shown; [ ] = dose if it differs, or a comment. Unless noted, the call rests on the fitted dose curve; in most records, active means well fitted inhibition curve with a large enough effect; inconclusive means small, poorly fitted or top-dose-only effect, or another doubt; inactive means no such curve, though single readings can be large or run the other way.

SMILES	Pf growth 48h	LmPK inhibitor	CHX counter	Pf growth 96h	Shiga inhibitor
CC[C@H](C)C(C(=O)N1CCN(C(=O)OC(C)(C)C)CC1)n1cc(C(CC(C)C)NC(=O)OC(C)(C)C)nn1 (some centres not stated)	?	-3.5%	1.1	2.33µM*	19.9
O=C1C(Nc2cccc(O)c2)=C(N2CCCCC2)C(=O)c2ccccc21	?	-3.3%	34.5*	0.415µM*	51.2*
Cc1cccc(CC(C)NC(=O)CCc2nnc(-c3ccccc3)o2)n1 (configuration not stated)	-8.3%	-5.7%	12.9*	?	21.8
C=Cc1c(C)c2cc3nc(cc4[nH]c(cc5nc(cc1[nH]2)C(C)=C5CCC(=O)O)c(CCC(=O)OC)c4C)[C@@]1(C)C3=CC=C(C(=O)OC)[C@H]1C(=O)OC (tested in a mixture with another compound)	3.79µM*	.	.	3.38µM*	.
CC(C)(C)C(=O)Nc1nnc(CCc2ccccc2)s1	145.4%	0.3%	49.6*	472.2%	81.5*
O=c1cc[nH]c2c1ccc1c(=O)cc[nH]c12	.	1.0%	6.6	-26.6%	26.6
CC(C)(C)c1cc(-n2ccnc2)n2ncc(-c3ccc(Cl)cc3)c2n1	80.1%	2.3%	39.6*	55.8%	59.4*
CCOC(=O)c1c(C)[nH]c(C)c1C(=O)CSc1nnc(-c2ccco2)n1Cc1ccccc1	7.38µM*	3.5%	-1.9	14.7µM*	-2.8
CC(C)c1ccc(S(=O)(=O)/N=C2\C=C(NS(=O)(=O)c3ccccc3)C(=O)c3ccccc32)cc1	-29.9%	-1.1%	7.1	3.8%	-2.5
COc1ccc2c(c1)C1(Nc3ccccc3-c3nc4ccccc4n31)C(=O)N2 (configuration not stated)	0.415µM*	-6.1%	-2.7	.	-18.2
O=C(Nc1ccc2nc3n(c(=O)c2c1)CCCCC3)c1ccccc1[N+](=O)[O-]	-4.2%	-4.4%	15.9	6.9%	15.8
COc1ccc(NC(=O)COc2nsnc2N2CCOCC2)cc1	5.9%	0.1%	3.7	3.8%	-4.0
COc1ccc(Br)cc1-c1noc(-c2ccccc2)n1	36.8%	2.2%	-2.7	.	-5.1
Cn1cccc1CC(=O)N/N=C/c1ccc(Cl)cc1	2.1%	-6.3%	16.3*	13.0%	26.2*
C=CCc1ccc(OCc2ccc(C(=O)Nc3ccc(NC(C)=O)cc3)o2)c(OC)c1	-11.1%[0.00184 µM]	1.7%	46.8*	?	136.1*
COc1cc(C(=O)NCC(=O)NCC(c2ccco2)N2CCCCC2)cc(OC)c1OC (configuration not stated)	?	.	.	3.29µM*	.
CCC(=O)O[C@@H]1[C@H](C)O[C@H](O[C@H]2[C@@H](N(C)C)[C@H](O)[C@@H](O[C@@H]3[C@@H](CC=O)C[C@@H](C)[C@@H](O)/C=C\C=C/C[C@@H](C)OC(=O)C[C@@H](OC(=O)CC)[C@H]3OC)O[C@H]2C)C[C@]1(C)O	?	.	.	1.28µM*	.
O=C(O)c1cc2c(s1)-c1ccccc1CC2	-4.5%	-5.7%	-2.3	0.0%	-5.3
CCN(CCCNC(=O)c1cn(CC)c2ccc(S(=O)(=O)N(C)C)cc2c1=O)c1cccc(C)c1	?	-0.6%	14.3	169.6%	12.3
CC(C)(C)C1CCC(=O)N(CCOc2ccccc2)CC1 (configuration not stated)	52.2%	-0.3%	27.5*	-27.6%	43.0*
CN(CC1CCOCC1)C(=O)CC1C(=O)NCCN1C/C=C/c1ccccc1 (configuration not stated)	5.8%	3.0%	1.4	4.65µM*	-5.9
CC1(C)OC(=O)C(=NNc2ccccc2[N+](=O)[O-])C(=O)O1	2.7%	-3.6%	-0.3	15.4%	45.7
N#C/C(=C\c1ccccc1)c1ccccn1	47.7%	-22.1%	31.3*	60.4%	91.2*
COCC(C)NC(=O)Cn1c(SCc2ccccc2)nc2ccccc21 (configuration not stated)	-19.1%	-5.0%	5.7	0.2%	1.8
COc1ccccc1CNCC(O)(c1ccc(Cl)cc1)c1ccc(Cl)cc1	1.65µM*	0.2%	-1.9	1.65µM*	5.4
FC(F)Sc1ccc(NC(=S)NCC2CCCCC2)cc1	.	5.3%	13.9	-104.9%	91.6
N#CC1=C(N)C(C#N)(C#N)C(c2cccnc2)C2CCCC=C12 (configuration not stated)	-2.3%	-2.7%	-8.1	-10.5%	-4.3

From PubChem BioAssay
